The source of these data is PubChem BioAssay (NCI).

The panel holds about 83,000 compounds, 20% with a hit somewhere; the sample as a whole holds those more often.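 Note: values are percent growth. 100 is the growth of untreated cells, values between 100 and 0 indicate rising inhibition; between -100 and 0 indicates cell death.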 A number with no mark means an inactive call. The source made the active and inactive calls. How the source made its calls: active means growth percent below 10; inactive means the rest.

This experiment concerns NCI-H522 lung. Kind of experiment: NCI-60 one-dose screen, 48 h (100 = growth as untreated, 0 = no growth, -100 = all killed). To be noted: 10 µM unless noted.
For `COc1ccc(/C(C)=N/NS(=O)(=O)c2ccc(C)cc2)cc1OC`, the growth is 117%.

In the case of `C[C@@H]1C(=O)N(C[C@@H](Cc2ccccc2)NC(=O)OCc2ccccc2)[C@]1(Cc1ccccc1)C(=O)OCc1ccccc1`, the growth is 44.3%.

On to `NC(=Nc1ccc(N)cc1)C(N)=Nc1ccc(N)cc1`, for which the growth was 111%.

Take `N#Cc1c(NC(=O)c2ccccc2I)sc2c1CCCC2`: the growth is 24.6%.

For the compound `Cc1ccc(Nc2ccc(Nc3ccc(C)cc3S(=O)(=O)O)c3c2C(=O)c2ccccc2C3=O)c(S(=O)(=O)O)c1`, the growth was 93.3%.

As to `C=C1C(=O)O[C@H]2[C@H]1CC/C(Cn1cc(CNCCc3c[nH]c4ccc(Cl)cc34)nn1)=C\CC[C@@]1(C)O[C@@H]21`, the growth is -91% (active).

On to `Cn1cc(Nc2nccc(-c3ccc(N4CCCC4)c(C#N)c3)n2)cn1`, for which the growth was 22%.

`CSc1ncc(C)c(Nc2ccc(Cl)cc2)n1`: the growth is 80.1%.

Regarding `COc1cc(/C=C2\C=C(c3ccccc3)N(CCc3ccccc3)C2=O)cc(OC)c1OC`, the growth was 65.7%.

As for `O=c1cc(-c2ccc(OCc3ccccc3)cc2)oc2c(I)c(OCc3ccccc3)cc(OCc3ccccc3)c12`, the growth was 91.5%.

Turning to `CC(=O)Nc1nccs1`, the growth is 87%.

In the case of `N[C@H]1CCC[C@@H]1NCCCCN1C(=O)c2cccc3cccc(c23)C1=O`, the growth is 57.1%.

On to `N=C(N)c1ccc(-c2ccc(-c3ccc(Cl)cc3Cl)o2)nc1`, for which the growth was 30%.

As to `O=C1N/C(=N/O)S/C1=C/c1cn(-c2ccccc2)nc1-c1ccccc1`, the growth is 95.6%.

Take `C[C@@H]1CC[C@@H]2[C@@H]1[C@H](OC(=O)c1ccc3ccccc3c1)[C@]1(C3CCCCC3)C[C@@H](OC(=O)CO)[C@@]2(C)O1`: the growth is 49.4%.

For `CN(C)c1ccc(C#Cc2c(F)cccc2Cl)cc1`, the growth was 65.1%.

With `CCCN1CCN(c2ccc3nc(-c4ccc5nc(-c6cc(OC)c(OC)c(OC)c6)[nH]c5c4)[nH]c3c2)CC1`, the growth was 41.1%.

For `O=C(NCCOCCOCCOCCNC(=O)c1cc2c(o1)C(=O)c1ccccc1C2=O)NC12CC3CC(CC(C3)C1)C2`, the growth was -27.7% (active).

As to `COc1cc2c(cc1OC)-c1ccc3cc4c(cc3c1N(CCN(C)C)C2)OCO4`, the growth is -44.9% (active).

For `O=C(NC(=S)Nc1ccc(-c2nc3ccccc3[nH]2)cc1)c1ccc2ccccc2c1`, the growth is 63.2%.

In the case of `CC[C@@H](C[C@H](CCO)c1ccccc1)c1cc2ccccc2o1`, the growth was 77.5%.

Take `NC(N)=N/N=C/c1ccc(Br)cc1`: the growth was 40%.

Turning to `CN(C)CCOC(=O)Nc1ccc(Cl)cc1`, the growth is 64.9%.

For `O=C(/C=C/C12c3ccccc3C(c3ccccc31)C1C(=O)N(c3ccc(Cl)cc3)C(=O)C12)c1ccccn1` (centres undefined), the growth was -6.34% (active).

For `OC(c1cccc(OCc2ccccc2)c1)c1nnc(-c2ccccc2)o1` (centres undefined), the growth is 79.2%.

Turning to `O=C1N(c2ccccc2)C(=S)N[C@]12[C@H](c1ccccc1)C1CCCN1[C@]21C(=O)NC2C=CC(Cl)=C[C@H]21` (some centres undefined), the growth is 61.8%.

Take `COC(=O)/C(=C\c1ccc(OC)cc1)C(=O)N1c2ccccc2Sc2ccccc21`: the growth is 2.63% (active).

For `Cc1ccc(S(=O)(=O)Nc2sccc2-c2nc(-c3ccccc3)no2)cc1`, the growth was 81.2%.

For the compound `CCNCCNc1cc(-c2ccc(C(F)(F)F)cc2)c(C#N)c2nc3cc(Cl)c(Cl)cc3n12`, the growth was -73.3% (active).

With `COc1ccc(/C=C(\C#N)n2nnc3ccccc32)cc1`, the growth was 21.2%.

As for `CC(C)n1nc(C#Cc2cccc3cc(-c4cccc(C(F)(F)F)c4)ncc23)c2c(N)ncnc21`, the growth is 43.7%.

On to `COC(=O)CNC(=O)C(=O)c1c(O)c(O)c(C(C)C)c2cc(C)c(-c3c(C)cc4c(C(C)C)c(O)c(O)c(C(=O)C(=O)NCC(=O)OC)c4c3O)c(O)c12`, for which the growth was -0.907% (active).

On to `NC(=O)c1c(NC(=O)c2ccc(C(F)(F)F)cc2Cl)sc2c1CCC(=O)C2`, for which the growth is -25.6% (active).

For `C[C@@H](C[C@H](CCOCc1cccnc1)c1ccccc1)c1cc2ccccc2o1`, the growth was 78.2%.

Consider `CCn1c(Sc2nnc(Nc3ccccc3)s2)nc2c1c(=O)n(C)c(=O)n2C`, for which the growth is 114%.

Regarding `Cc1cc(Cl)nc(N(CCCNc2ccnc3cc(Cl)ccc23)Cc2ccccn2)n1`, the growth is 40%.

As to `OC(CBr)c1ccnc2ccccc12` (centres undefined), the growth was 71.8%.

As for `COc1cc(C2C=C(c3cccc(NC(C)=O)c3)Nc3ncnn32)cc(OC)c1OC` (centres undefined), the growth was -3.09% (active).

Consider `CCCCOC(=O)c1ccc(NC(=O)C(C)N2CCOCC2)cc1` (centres undefined), for which the growth is 67.9%.
